Values joined by “and” are separate entries in the source; they are usually repeats but may differ in a detail not shown here. Equal entries are not always repeated. Records with an inconclusive call do not appear. Where a call stands in place of a potency, no number is given. Active and inactive are the calls of the source. The call rests on the fitted dose curve.
Test: qHTS assay to identify small molecule agonists or antagonists of the thyroid stimulating hormone receptor (TSHR) signaling pathway - wild type cell line counter screen (AID 1259384)
Settings: HEK293 wild type, cAMP HTRF counter-screen; series mostly up to 92.4 µM; cAMP activity change: at the top concentration
From the text: U.S. Tox21 Program National Center for Advancing Translational Sciences [NCATS] NIH Chemical Genomics Center [NCGC] U.S. Environmental Protection Agency [EPA] National Institutes of Environmental Health Sciences [NIEHS] National Toxicology Program [NTP] U.S. Food and Drug Administration [FDA] Tox21 Assay Overview: TSHR is the receptor for thyrotropin (thyroid stimulating hormone or TSH), a member of the glycoprotein hormone family. TSH is released by the anterior pituitary gland and is the main regulator of thyroid gland growth and development. Upon binding circulating thyrotropin, a G-protein signal cascade activates adenylyl cyclase and […] cAMP concentration is increased. cAMP is a key second messenger involved extensively in cellular signal transduction pathways associated with the majority of G-protein coupled receptors (GPCRs). The activation of these GPCRs by neurotransmitters, lipids, nucleotides, peptides and hormones results in the activation or the inhibition of plasma membrane-bound adenylate cyclase through heterotrimeric G-proteins. A cell-based TSHR-Hek293 assay can be used to identify TSHR agonists. To eliminate the false positive compounds identified from screening a cell-based TSHR-Hek293 cell line, cAMP assay in a wild type Hek293 cells was used as a counter screening.
Tox21 Assay Protocol Summary: Hek293 cells (wild type) were dispensed at 800 cells/4 uL/well in 1536-well white plates using a Multidrop dispenser. After the assay plates were incubated at a 37 C/5% CO2 incubator for 18 hrs, 23 nL of compounds dissolved in DMSO, positive controls or DMSO only was transferred to the assay plate by a pin tool, followed by 1 ul medium containing Ro20-1724. After 30 min of incubation at room temperature, 2.5 ul/well of cAMP-d2 and 2.5 ul/well of anti-cAMP-cryptate were added respectively into the assay plates using a Flying Reagent Dispenser. The plates were incubated at room temperature for 1 hr. The fluorescence intensity in the plates was measured using an Envision plate reader. Each test compound was measured at 15 concentrations and in triplicates.
Potency means the concentration at half of the fitted maximal effect.

Compound	Potency	cAMP activity change
O=S1(=O)CCCO1	inactive	
CC1(C)OC(=O)NC1=O	inactive	
O=C(CCCN1CCC(O)(c2ccc(Cl)cc2)CC1)c1ccc(F)cc1	inactive	
CCCCCCCC/C=C\CCCCCCCC(=O)O	inactive	
COc1ccc(C(=O)c2ccccc2O)c(O)c1	inactive	
COC(=O)CC(=O)OC	inactive	
c1ccc2c(c1)ccc1ncccc12	inactive	
Oc1ccc(C(c2ccc(O)cc2)C(Cl)(Cl)Cl)cc1	inactive	
C=C[Si](OCCOC)(OCCOC)OCCOC	inactive	
CCc1cccc2c3c([nH]c12)C(CC)(CC(=O)O)OCC3 (stereo not given)	inactive	
CC(=O)OC(C)C	inactive	
Nc1ccc2c(O)cc(S(=O)(=O)O)cc2c1		-7.42% (inactive)
C=CC(=O)OCCCC	inactive	
O=C(O)c1cc(=O)[nH]c(=O)[nH]1	inactive	
CNC[C@H](O)c1ccc(O)c(O)c1	1.66 µM (active) and 111 nM (active)	
OC[C@H]1O[C@@H]2O[C@H]3[C@H](O)[C@@H](O)[C@@H](O[C@H]4[C@H](O)[C@@H](O)[C@@H](O[C@H]5[C@H](O)[C@@H](O)[C@@H](O[C@H]6[C@H](O)[C@@H](O)[C@@H](O[C@H]7[C@H](O)[C@@H](O)[C@@H](O[C@H]1[C@H](O)[C@H]2O)O[C@@H]7CO)O[C@@H]6CO)O[C@@H]5CO)O[C@@H]4CO)O[C@@H]3CO	inactive	
O=C(O)CCCCCCCCCCCC(=O)O	inactive	
OCCNCCO	inactive	
C=CC(C)(O)CCC=C(C)C (stereo not given)	inactive	
C[C@]12CC[C@@H]3c4ccc(O)cc4CC[C@H]3[C@@H]1CC[C@@H]2O	inactive	

Compound	Potency	cAMP activity change
CC(=O)Oc1ccc(C(c2ccc(OC(C)=O)cc2)c2ccccn2)cc1	inactive	
CCCN1C=CN(C)C1	inactive	
CC(C)(Oc1ccc(Cl)cc1)C(=O)O	inactive	
OC[C@@H](O)[C@@H](O[C@@H]1O[C@H](CO)[C@H](O)[C@H](O)[C@H]1O)[C@H](O)[C@@H](O)CO	inactive	
CC(C)[N+](C)(CCOC(=O)C1c2ccccc2Oc2ccccc21)C(C)C	inactive	
c1ccc2cc3ccccc3cc2c1	inactive	
ClC/C=C/CCl	inactive	
FC(F)(F)C(Cl)Br (stereo not given)	inactive	
CCC/C=C/C=O	inactive	
O=[Se](O)O	inactive	
Cc1ccc(S(=O)(=O)NCl)cc1	inactive	
IC(I)I	inactive	
CC1(C)O[C@@H]2C[C@H]3[C@@H]4C[C@H](F)C5=CC(=O)C=C[C@]5(C)[C@@]4(F)[C@@H](O)C[C@]3(C)[C@]2(C(=O)CO)O1	inactive	
CCCCCC1C(=O)CCC1CC(=O)OC (stereo not given)	inactive	
COc1ccc2nc(N)sc2c1	inactive	
CC(=O)Oc1c(C)c(C)c2c(c1C)CC[C@@](C)(CCC[C@H](C)CCC[C@H](C)CCCC(C)C)O2	inactive	
NCCS(=O)(=O)O		2.54% [at 42.5 µM, hits give high values] (inactive)
CCCCCCOCCOCCO	inactive	
CC(=O)O[C@]1(C(C)=O)CC[C@H]2[C@@H]3C=C(Cl)C4=CC(=O)CC[C@]4(C)[C@H]3CC[C@@]21C	inactive	
CC/C=C\C/C=C\C/C=C\CCCCCCCC(=O)O	inactive	

Source: PubChem BioAssay (Tox21)
